Compound activity (PubChem)
CHX counter: counter-screen for Shiga toxin inhibitors: cycloheximide protein synthesis inhibition. cell reporter, cycloheximide protein synthesis inhibition counterscreen. max response, %. actives 12% (n = 300,000); in the data active means max response mostly above about 13%, no sharp cut-off; inactive means mostly below about 14%; further: read at 38.3 µM for the half of the compounds with a filed dose; 0% is about no effect
AmpC detergent: inhibitors of E. coli AmpC beta-lactamase with detergent; actives 0.041% (n = 370,000); P00811; AID 485294; AmpC hydrolysis of nitrocefin, absorbance 480 nm, 0.01% Triton; Potency, µM (highest dose often 114 µM), inactives show top-dose activity change, negative = inhibition, hits mostly inhibitors;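 further: potency means the concentration at half of the fitted maximal effect; 0% = no-compound wells and -100% = no-enzyme wells; nearly all actives have a fitted effect of over 25% in size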
Target sequence (P00811 whole entry, looked up): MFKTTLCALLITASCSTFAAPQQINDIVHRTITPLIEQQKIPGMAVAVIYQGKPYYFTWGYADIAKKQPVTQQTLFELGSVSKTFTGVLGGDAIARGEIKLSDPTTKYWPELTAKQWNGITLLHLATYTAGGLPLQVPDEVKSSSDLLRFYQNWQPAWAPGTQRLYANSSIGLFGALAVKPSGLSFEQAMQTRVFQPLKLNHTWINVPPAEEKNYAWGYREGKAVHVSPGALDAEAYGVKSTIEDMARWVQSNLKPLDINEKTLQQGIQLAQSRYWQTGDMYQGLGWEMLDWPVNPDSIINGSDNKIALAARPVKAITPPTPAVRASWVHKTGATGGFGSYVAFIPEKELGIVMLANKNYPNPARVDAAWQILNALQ
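AmpC (5.3 nM in the dispensed reagent) in 20 mM phosphate pH 7.0 with 0.01% (detergent screen) or 0.0001% Triton X-100 was preincubated with compounds for 15 min at room temperature. Nitrocefin was then added from an 800 uM solution, and hydrolysis was followed at 480 nm.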
Shiga toxin inh: inhibitors of Shiga toxin in Vero cells | AID 2315 | actives 9.2% (n = 290,000) | inhibition, % at 38.7 µM | Vero cells, Shiga toxin protein synthesis inhibition reporter; in the data active means inhibition mostly above about 28%, no sharp cut-off; inactive means mostly below about 43%; further: 0% is about no effect
NS1 inh: blocks influenza NS1 protein function. Potency, µM (doses to about 46.1 µM), for the others: at the top dose activity, positive = more growth. actives 0.4% (n = 270,000). AID 2326; calls by dose curve; further: potency means the concentration at half of the fitted maximal effect; actives are rising curves; nearly all actives have a fitted effect of over 50% in size
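OD600 was taken as the measure of yeast growth restored by compound in an NS1-expressing S. cerevisiae strain. Cells had been washed out of glucose medium and diluted 1:100 into galactose -URA medium, pH 6.0.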
AmpC no deterg: AmpC beta-lactamase inhibition without detergent | AmpC nitrocefin hydrolysis, absorbance 480 nm, 0.0001% Triton | Potency, µM (series often up to 57.1 µM), inactives show at the highest dose activity change, negative = inhibition, actives largely listed as inhibitors | actives 0.52% (n = 330,000);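 further: potency means the concentration at half of the fitted maximal effect; plate controls were no compound for no effect and no enzyme for full effect; nearly all actives have a fitted effect of over 20% in size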
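AmpC (5.3 nM in the dispensed reagent) in 20 mM phosphate pH 7.0 with 0.01% (detergent screen) or 0.0001% Triton X-100 was preincubated with compounds for 15 min at room temperature. Nitrocefin was then added from an 800 uM solution, and hydrolysis was followed at 480 nm.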
The depositor's hits bear a star; ? = inconclusive; · = not tested or not shown; [ ] = remark or other dose. Many of the other results were omitted from the sample, so hits are more common in it than they were. Unless noted, the call rests on the fitted dose curve; in most records, active means well fitted curve in the direction sought with a large enough effect; inconclusive means small, poorly fitted or top-dose-only effect, or another doubt; inactive means no such curve, though single readings can be large; an effect the other way counts as inactive or inconclusive.

SMILES	CHX counter	AmpC detergent	Shiga toxin inh	NS1 inh	AmpC no deterg
COc1ccc(C(=O)O/N=C(\N)c2ccccc2Cl)cc1OC	33.2*	-6.2%	158.8*	-31.3%	-8.3%
CCOC(=O)c1cccc(-c2ccc(C=O)o2)c1	46.5*	-0.2%	116.3*	-23.3%	-3.1%
Cn1c(SCc2ccccc2)nnc1-c1cccs1	31.5*	-9.8%	80.6*	-38.2%	-14.3%
O=C(NNC(=O)C1CC2CCC1C2)c1sc2ccccc2c1Cl (stereo unspecified)	54.0*	-1.9%	84.8*	-19.3%	-23.0%
Cc1cc2occ(CC(=O)NNC(=O)c3ccccc3)c2cc1C	9.9*	-9.7%	18.5	12.5%	-19.8%
O=C(c1cc2cc(F)ccc2[nH]1)N1CCc2ccccc21	34.2*	-2.1%	74.3*	-1.1%	-15.9%
Oc1ccccc1C1C=C(c2ccc3c(c2)OCO3)NC(c2c(F)cccc2Cl)N1 (stereo unspecified)	45.6*	·	97.2*	·	·
Cc1cc(C)n(C(C)CNC(=O)c2ccc3c(c2)OCO3)n1 (stereo unspecified)	4.1	5.5%	11.2	-4.7%	-13.1%
Cc1ccsc1C(=O)N1CCCC(N(C)Cc2ccccc2)C1 (stereo unspecified)	-2.6	-0.3%	-10.2	16.0%	-0.5%
COc1ccc(C(=O)Nc2ccc(-c3nc4ncccc4o3)cc2C)cc1Br	·	-1.7%	·	·	·
Cc1cc(C(=O)Nc2cccc(O)c2)c(C)o1	18.1	0.1%	15.2	-11.4%	-19.4%
O=C(Nc1cccc(C(F)(F)F)c1)OC1CN2CCC1CC2 (stereo unspecified)	-3.0	-3.9%	5.3	0.5%	-4.0%
CCC/C=N/Nc1nc2ccccc2s1	34.6*	-1.6%	107.7*	2.8%	-34.1%
C[N+](C)(C)[C@H](Cc1c[nH]c(=S)[nH]1)C(=O)O	·	·	·	-2.8%	·
Cc1cc(/C=C2\SC(=S)N(C)C2=O)c(C)n1-c1ccc(O)cc1	51.6*	0.8%	69.6*	-37.7%	-49.1%
COc1ccc(-c2cc(C(=O)N3CCCCCC3)no2)cc1OC	30.4*	-5.1%	51.7*	-6.6%	61.5%
COc1ccc(C(=O)c2cn(CC(=O)Nc3cc(OC)cc(OC)c3)c3ccc(OC)cc3c2=O)cc1	·	-5.7%	·	·	-8.5%
COc1ccc(N2Cc3ccc(OC)c(OC)c3C2=O)cc1	47.8*	-13.0%	75.8*	-32.3%	-7.4%
COc1ccc(-c2csc(-c3ccc(C(=O)O)cc3)n2)cc1	27.0*	0.4%	60.5*	·	-14.1%
O=C(NCc1ccccn1)Nc1ccc(Cl)c(Cl)c1	25.8*	-7.0%	54.6*	-93.3%	-25.1%
CC(C)N(c1ccccc1)c1ccc(NC(=O)C2CCCO2)cc1 (stereo unspecified)	-1.1	-7.9%	5.4	-17.5%	29.5%
CC(=O)Nc1cccc(C(=O)OCC(=O)NC(=O)Cc2ccccc2)c1	·	-10.4%	·	·	-22.1%
O=C(/C=C/c1ccccc1)c1ccc2c(c1)OCO2	37.4*	5.4%	59.2*	-38.1%	-44.7%
Cc1ccc(C(O)c2nc3ccccc3n2C)cc1 (stereo unspecified)	-4.5	-3.5%	-2.0	-11.1%	-25.7%
CC[C@H](C)[C@H](N)C(=O)N[C@H](C(=O)N[C@@H](CO)C(=O)N[C@@H](C)C(=O)N[C@H](C(=O)N[C@H](C(=O)NCC(=O)N[C@H](C(=O)N[C@@H](CC(C)C)C(=O)O)[C@@H](C)CC)C(C)C)C(C)C)[C@@H](C)CC	-1.4	·	-5.4	·	·
SMILES	CHX counter	AmpC detergent	Shiga toxin inh	NS1 inh	AmpC no deterg
CCCCn1cnc2c(c(CC#N)nn2-c2ccccc2)c1=N	·	·	·	0.0%	·
CCOC(=O)NC1(NCC(C)C)Oc2ccccc2O1	6.4	-10.4%	-8.0	0.0%	-24.5%
COc1ccc(-c2nn(-c3ccccc3)cc2/C=N/NS(=O)(=O)c2ccccc2)cc1	17.5	0.0%	21.0	24.0%	-33.2%
CCOc1ccc(-c2cn3ccccc3n2)cc1	6.3	5.2%	37.4	-6.9%	-7.1%
COc1ccccc1NC(=O)NCc1cccn1Cc1ccccc1	·	-4.9%	·	·	·
O=C(CSc1nc(=O)n2ccccc2n1)NCCc1ccccc1	·	?	·	·	-9.4%
O=C(COC(=O)/C=C/c1ccco1)Nc1ncc(Cl)cc1Cl	0.7	-9.4%	21.6	18.0%	-28.9%
CCN1CCN(Cc2c(O)ccc3c2O/C(=C\c2ccccc2)C3=O)CC1	1.1	3.2%	-4.4	17.2%	-4.0%
CC(C)OCC1Cn2c(nc3c2c(=O)n(C)c(=O)n3C)O1 (stereo unspecified)	1.7	1.8%	-16.0	4.3%	-4.8%
C/C(CC(=O)NC1CCCCCC1)=N\NC(=O)c1cnccn1	25.6*	-14.7%	45.7*	-5.6%	-21.3%
CC(C)C(CC(=O)NCc1ccco1)c1ccco1 (stereo unspecified)	1.0	-1.3%	-2.0	-1.8%	0.4%
CCS(=O)(=O)N1CCc2cc(C(=O)NCc3ccccc3OC)ccc21	·	-4.7%	·	·	·
N#C/C(=C/c1ccc(N2CCOCC2)o1)c1ccc(Cl)cc1	35.5*	1.9%	37.5	-52.4%	35.8%
CC(=O)N1CCc2cc(S(=O)(=O)NCCC(=O)Nc3cc(C)cc(C)c3)ccc21	-0.4	-0.1%	-7.0	-7.5%	-8.6%
COc1ccc(C2=Nn3c(nnc3-c3ccccc3O)SC2)cc1OC	6.8	·	-1.3	·	·
Cc1ccc(S(=O)(=O)CCC(=O)NCCN2C(=O)S/C(=C/c3ccc(F)cc3)C2=O)cc1	15.9*	-20.3%	-0.8	-7.9%	63.4%
COc1ccccc1N1CCN(S(=O)(=O)c2c(C(=O)N3CCOCC3)c(C)n(C)c2C)CC1	9.2	0.3%	-11.6	-8.4%	82.6%
CCOC(=O)C1=NN(C(=O)c2ccccc2)C(O)(c2ccc(C)cc2)C1 (stereo unspecified)	44.8*	3.2%	89.5*	18.8%	-6.7%
CCOC(=O)c1ccc(NS(C)(=O)=O)cc1	-4.3	?	-12.4	0.8%	-11.6%
COc1ccc(NC(=O)CC(c2ccco2)C(C)C)cc1 (stereo unspecified)	20.6*	1.9%	5.6	1.1%	-23.4%
O=C(Oc1ccc(OC(=O)c2ccncc2)cc1)c1ccncc1	·	·	·	-14.8%	·
O=C(Nc1nc2ccc(S(=O)(=O)N3CCCC3)cc2s1)c1ccccn1	38.0*	13.1%	60.4*	·	-5.8%
CCc1ccc(-c2ccc(C(=O)O)cc2)nc1	37.9*	-8.5%	37.3	-128.2%	-41.5%
O=[N+]([O-])c1ccc(NCc2ccc3c(c2)OCO3)cc1	20.6*	2.0%	46.1	·	-33.3%
CCc1ccc(C(=O)NNc2ccc(C)c(Cl)c2)cc1	9.9*	9.7%	9.5	-76.3%	-42.8%
SMILES	CHX counter	AmpC detergent	Shiga toxin inh	NS1 inh	AmpC no deterg
O=C(COc1cccc(Cl)c1)Nc1ccc2c(c1)CCC2	38.1*	?	77.9*	-5.5%	-20.3%
Cc1cc(C)nc(NC(=O)/C=C/c2ccccc2Cl)n1	44.7*	-8.8%	70.2*	-21.0%	-10.6%
COc1cccc2sc3ccc(C#CC4(N)CCCCC4)cc3c(=O)c12	32.0*	?	64.1*	20.3%	121.6%
Cc1cc(OI)c(C(C)C)cc1-c1cc(C(C)C)c(OI)cc1C	-3.3	·	-5.2	·	·
NCC(=O)Nc1ccc(Br)cc1	-2.2	-0.1%	-14.8	·	-12.5%
O=C(Nc1nccs1)c1ccc(COc2c(F)c(F)cc(F)c2F)cc1	56.1*	-3.4%	79.5*	-0.9%	-35.1%
